For 30 molecules, Potency and activity change, negative = cytotoxicity results are on record in PubChem BioAssay (NCATS).

Results filed as inconclusive are left out. A call without a number means that no potency is given here. Active and inactive are the calls of the source. Calls follow the shape of the dose curve; as a rule, active = well fitted inhibition curve with a large enough effect; inconclusive = small, poorly fitted or top-dose-only effect; inactive = flat fitted curve, though single readings scatter.
Potency is read from the fitted curve at half-maximal effect.

This assay concerns WaGa. The assay can be described thus: qHTS assay to identify novel small-molecules to repurpose for Merkel cell carcinoma treatment (AID 1296009). Also: nearly all actives have a fitted effect of over 60% in size. The settings on record: MCC and control cell lines, CellTiter-Glo viability, 72 h; series mostly up to 46 µM. Put shortly:
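Cells were incubated with compound for 72 hr at 37 degree celsius before CellTiter-Glo addition. Luminescence was normalized with no-cell wells as full cytotoxicity and DMSO as baseline.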
(Quantitative high-throughput screening tests each substance at several concentrations.)
Consider `CC(=O)Oc1ccc(C)cc1`, for which the Potency result was “inactive”. In the case of `CC(C)(C)NC[C@H](O)COc1nsnc1N1CCOCC1`, the Potency result is “inactive”. The same measure, in the same setting: with `Cc1ncc(CO)c(C=O)c1O` the entry was “inactive”; with `CN(C)CCN1C(=O)c2ccccc2N(C)c2ccccc21`, “inactive”. As for `COc1cc(C)nc(-n2nc(C)cc2OC)n1`, the Potency entry is “inactive”. Same read-out and setting: the entry for `O=C1C(O)=C(O)C(=O)C(O)=C1O` is “inactive”; for `CCCCCCCCCCCCSCCOCCO` it is “inactive”. On to `COc1ccc(C(=O)c2ccccc2)c(O)c1`, for which the Potency entry is “inactive”.

Take `OC[C@H]1O[C@@H]2O[C@H]3[C@H](O)[C@@H](O)[C@@H](O[C@H]4[C@H](O)[C@@H](O)[C@@H](O[C@H]5[C@H](O)[C@@H](O)[C@@H](O[C@H]6[C@H](O)[C@@H](O)[C@@H](O[C@H]7[C@H](O)[C@@H](O)[C@@H](O[C@H]8[C@H](O)[C@@H](O)[C@@H](O[C@H]1[C@H](O)[C@H]2O)O[C@@H]8CO)O[C@@H]7CO)O[C@@H]6CO)O[C@@H]5CO)O[C@@H]4CO)O[C@@H]3CO`: the Potency entry was “inactive”. `CCOC(=O)c1c(N)sc2c1CCN(Cc1ccccc1)C2`: the Potency was 21.1 µM (active). On the same count and under the same terms, with `CCCCCCCC/C=C\CCCCCCCCN` the entry was “inactive”. `N#CCC(=O)NN`: the Potency result is “inactive”.

Take `C#C[C@]1(O)CC[C@H]2[C@@H]3CCC4=CC(=O)CC[C@@H]4[C@H]3CC[C@@]21CC`: the Potency result is “inactive”. Turning to `CN1CCC(OC(c2ccccc2)c2ccccc2)CC1`, the Potency result is “inactive”.

On to `CCN[C@@H]1C[C@H](N)[C@@H](OC2OC(CN)=CCC2N)[C@H](O)[C@H]1O[C@H]1OC[C@](C)(O)[C@H](NC)[C@H]1O` (stereo not given in full), for which the activity change, negative = cytotoxicity was 13.3% [at 0.597 µM] (inactive). For the molecule `CC(=O)N[C@@H](CCC(=O)O)C(=O)O`, the Potency entry was “inactive”.

As to `CCCc1ncc(C[n+]2ccccc2C)c(N)n1`, the Potency result is “inactive”. Regarding `CCN(CC)CCOC(=O)C1(c2ccccc2)CCCC1`, the Potency entry was “inactive”. On the same count and under the same terms, with `CCC(Cc1c(I)cc(I)c(N)c1I)C(=O)O` (stereo not given) the entry was “inactive”. As to `Cc1cccc(C)c1NC(=O)CN1CCCCCC1`, the Potency result is “inactive”. In the case of `Nc1ccc(S(=O)(=O)NCc2ccccc2)cc1`, the Potency result was “inactive”. For the molecule `CN1CCc2cccc3c2[C@H]1Cc1ccc(O)c(O)c1-3`, the Potency is 11.9 µM (active). As to `CCN(CC)CCOc1ccc2c(c1)C(=O)c1cc(OCCN(CC)CC)ccc1-2`, the Potency is 15 µM (active). For `CCc1oc2ccccc2c1C(=O)c1cc(I)c(O)c(I)c1`, the Potency result is “inactive”. `CCCCCN=C(N)N/N=C/c1c[nH]c2ccc(OC)cc12`: the Potency result was “inactive”. Regarding `O=C(O)CCNC(=O)c1ccccc1`, the Potency entry is “inactive”. For the molecule `CCCCC(CC)COC(=O)/C=C/c1ccc(OC)cc1` (stereo not given), the Potency result was “inactive”. Take `COc1cc(NS(=O)(=O)c2ccc(N)cc2)ncn1`: the Potency entry is “inactive”. The same measure, in the same setting: the figure for `Cc1ccc2c(Br)cc(Br)c(O)c2n1` is 9.44 µM (active); for `C=C[C@@]1(C)CC(=O)[C@]2(O)[C@@]3(C)[C@@H](O)CCC(C)(C)[C@@H]3[C@H](O)[C@H](OC(C)=O)[C@@]2(C)O1` it is “inactive”.
